Reference: PubChem BioAssay (NCI)
The panel holds about 79,000 compounds, 15% with a hit somewhere; the sample as a whole holds those more often. The source made the active and inactive calls. No stated cut-off is given here; in the data, active means growth inhibition above about 70%; inactive means the rest.

Experiment: NCI Yeast Anticancer Drug Screen. Data for the mec2-1 strain (AID 157)
Conditions: S. cerevisiae mec2-1 strain, at 50.0 µM, hits give high values
How it was run: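 Each compound was tested on mec2-1 yeast, a strain altered in DNA damage repair or cell cycle control. Growth inhibition is reported relative to vehicle.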

SMILES	growth inhibition
Nc1cc2[nH]c(=O)c3cc([N+](=O)[O-])ccc3c2cc1Cl	1.3% (inactive)
Cc1cccc(NC(=O)CC(=O)N2N=C(N3c4ccccc4Sc4ccccc43)CC2c2ccccc2)c1 (stereo not given)	-5.5% (inactive)
N[C@@H](CO)[C@@H](O)c1ccc([N+](=O)[O-])cc1	-7.7% (inactive)
CCCCCCCCCCCCCCCCC(C)=O	20.6% (inactive)
COc1cc(C2C(Cl)C(=O)N2n2cnc3ccccc3c2=O)ccc1O (stereo not given)	3.3% (inactive)
NNC(=O)N/N=C1\C(=O)N(c2ccc(Cl)c(Cl)c2)C(=O)C(=O)C1c1nc2ccccc2s1 (stereo not given)	5.95% (inactive)
CCCNC(=O)OCC#CCOC(=O)NCCC	-4.15% (inactive)
O=C(CC(=O)c1ccc(-c2ccc(C(=O)CC(=O)c3ccccc3)cc2)cc1)c1ccccc1	-11% (inactive)
Cc1ccc(C)c(NC(=O)C(=O)C2C(=O)N(c3ccccc3)N=C2N)c1 (stereo not given)	-29.4% (inactive)
CCc1cccc(NC(=O)c2cc(/C=C/c3ccccc3)[nH]c(=S)n2)c1	-19.4% (inactive)
CSc1ccccc1N.[Cl][Cu][Cl]	19.4% (inactive)
BrC1=C(c2ccccc2)C2CCCCC2C1(Br)c1ccccc1 (stereo not given)	97.1% (active)
O=C1NC(=O)C2(CCC(O)C2)c2cc[n+]([O-])cc21 (stereo not given)	-41.4% (inactive)
COC(=O)C(=O)c1c(C(=O)OC)nc2nnc(N)n2c1C1CC1	11.8% (inactive)
CCOC(=O)C(=[N+]=[N-])C(=O)c1cc2ccccc2oc1=O	6.85% (inactive)
CSc1c(C#N)c2c(Cl)ncnc2n1C(C)=O	14.3% (inactive)
COC(=O)C(O)C(O)C(O)C(O)C(O)CO (stereo not given)	-12.1% (inactive)
C=CCNC(=S)N(Cc1ccccc1)Cc1ccccc1	80% (active)
C[C@@]1(NC(=O)Cc2ccccc2)C(=O)N2CCS[C@@]21c1ccccc1	0.8% (inactive)
N#CC1(C#N)CC1c1ccccc1 (stereo not given)	10.7% (inactive)

SMILES	growth inhibition
CCCCS(=O)(=O)N1CCCC1	-10.3% (inactive)
CCN(CC)CCNc1nc(N)c(C#N)c(C#N)c1C#N	-14.4% (inactive)
CC(C)NC(=O)CCC(=O)O	21.6% (inactive)
O=C1C(=Cc2ccc([N+](=O)[O-])cc2)C(=O)c2ccccc21	36.6% (inactive)
O=C1C2Nc3ccccc3N=C2OC1c1cccc([N+](=O)[O-])c1 (stereo not given)	15.6% (inactive)
N#Cc1sc2c(c1OC(=O)c1ccc(C(F)(F)F)cc1)c(=O)n(-c1ccccc1)c(=S)n2-c1ccccc1	0.9% (inactive)
O=[N+]([O-])c1ccc(C2=NOC3COC4C=CC=CC4OCC23)cc1 (stereo not given)	-29.7% (inactive)
CCCCCCCCCCCCCC(=O)OCC(CCS(=O)(=O)O[C@H]1CC[C@@]2(C)C(=CC[C@@H]3C2CC[C@]2(C)C(=O)CCC32)C1)OC(=O)CCCCCCCCCCCCC (stereo not given in full)	-30.9% (inactive)
O=C(/C(=C\c1ccccc1)c1ccccc1)c1ccccc1	32.8% (inactive)
CCc1nc(Nc2cccc(Cl)c2)c2cnn(-c3ccccc3)c2n1	-8.35% (inactive)
C=CCNC(=S)N/C=C(\C#N)c1nc2ccccc2s1	-6.3% (inactive)
CC(=O)Oc1ccc2ccccc2c1CS(=O)(=O)O	6.05% (inactive)
O=S(=O)(Nc1cc(C(F)(F)F)ccc1Cl)c1ccc(F)cc1	-22.4% (inactive)
NC(=O)CNC(=O)[C@@H]1C[C@@H](OCCC(=O)O)CN1C(=O)OCc1ccccc1	-8.75% (inactive)
O=C(O)CCC(=O)Nc1cc([N+](=O)[O-])ccc1OCc1ccccc1	-7.55% (inactive)
CC1=NN(c2ccccc2)C(N)C1 (stereo not given)	17.7% (inactive)
CN(Cc1ccc(Cl)cc1)C(=O)Nc1ccccc1Cl	14.7% (inactive)
O=C(c1ccc(Cl)cc1Cl)N1CCCCC1	-6.15% (inactive)
c1ccc(CN[C@]23C4C5CC6C7C5C2C7[C@@](NCc2ccccc2)(C64)N3Cc2ccccc2)cc1 (stereo not given in full)	-1.05% (inactive)
CN(C)c1ncnc2nc[nH]c12	0.7% (inactive)

Experiment: NCI Yeast Anticancer Drug Screen. Data for the sgs1 mgt1 strain (AID 161);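 further: 0% = growth of cultures given vehicle only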
Conditions: S. cerevisiae sgs1 mgt1 strain, at 50.0 µM, hits give high values
How it was run: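 Read-out: growth inhibition vs vehicle controls. Cells: mutant yeast strain deficient in DNA damage repair.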

SMILES	growth inhibition
Nc1cc2[nH]c(=O)c3cc([N+](=O)[O-])ccc3c2cc1Cl	12.3% (inactive)
Cc1cccc(NC(=O)CC(=O)N2N=C(N3c4ccccc4Sc4ccccc43)CC2c2ccccc2)c1 (stereo not given)	-10.1% (inactive)
N[C@@H](CO)[C@@H](O)c1ccc([N+](=O)[O-])cc1	-3.9% (inactive)
CCCCCCCCCCCCCCCCC(C)=O	5% (inactive)
COc1cc(C2C(Cl)C(=O)N2n2cnc3ccccc3c2=O)ccc1O (stereo not given)	-11.2% (inactive)
NNC(=O)N/N=C1\C(=O)N(c2ccc(Cl)c(Cl)c2)C(=O)C(=O)C1c1nc2ccccc2s1 (stereo not given)	26.9% (inactive)
CCCNC(=O)OCC#CCOC(=O)NCCC	15.4% (inactive)
O=C(CC(=O)c1ccc(-c2ccc(C(=O)CC(=O)c3ccccc3)cc2)cc1)c1ccccc1	-20.4% (inactive)
Cc1ccc(C)c(NC(=O)C(=O)C2C(=O)N(c3ccccc3)N=C2N)c1 (stereo not given)	-1.25% (inactive)
CCc1cccc(NC(=O)c2cc(/C=C/c3ccccc3)[nH]c(=S)n2)c1	6.95% (inactive)
CSc1ccccc1N.[Cl][Cu][Cl]	-2% (inactive)
BrC1=C(c2ccccc2)C2CCCCC2C1(Br)c1ccccc1 (stereo not given)	97.8% (active)
O=C1NC(=O)C2(CCC(O)C2)c2cc[n+]([O-])cc21 (stereo not given)	-13.6% (inactive)
COC(=O)C(=O)c1c(C(=O)OC)nc2nnc(N)n2c1C1CC1	7.75% (inactive)
CCOC(=O)C(=[N+]=[N-])C(=O)c1cc2ccccc2oc1=O	13.6% (inactive)
CSc1c(C#N)c2c(Cl)ncnc2n1C(C)=O	9.95% (inactive)
COC(=O)C(O)C(O)C(O)C(O)C(O)CO (stereo not given)	0.25% (inactive)
C=CCNC(=S)N(Cc1ccccc1)Cc1ccccc1	91.9% (active)
C[C@@]1(NC(=O)Cc2ccccc2)C(=O)N2CCS[C@@]21c1ccccc1	-20.6% (inactive)
N#CC1(C#N)CC1c1ccccc1 (stereo not given)	6.75% (inactive)

SMILES	growth inhibition
CCCCS(=O)(=O)N1CCCC1	1.9% (inactive)
CCN(CC)CCNc1nc(N)c(C#N)c(C#N)c1C#N	-4.55% (inactive)
CC(C)NC(=O)CCC(=O)O	-17.9% (inactive)
O=C1C(=Cc2ccc([N+](=O)[O-])cc2)C(=O)c2ccccc21	22.1% (inactive)
O=C1C2Nc3ccccc3N=C2OC1c1cccc([N+](=O)[O-])c1 (stereo not given)	22.9% (inactive)
N#Cc1sc2c(c1OC(=O)c1ccc(C(F)(F)F)cc1)c(=O)n(-c1ccccc1)c(=S)n2-c1ccccc1	1.05% (inactive)
O=[N+]([O-])c1ccc(C2=NOC3COC4C=CC=CC4OCC23)cc1 (stereo not given)	11.1% (inactive)
CCCCCCCCCCCCCC(=O)OCC(CCS(=O)(=O)O[C@H]1CC[C@@]2(C)C(=CC[C@@H]3C2CC[C@]2(C)C(=O)CCC32)C1)OC(=O)CCCCCCCCCCCCC (stereo not given in full)	-15.3% (inactive)
O=C(/C(=C\c1ccccc1)c1ccccc1)c1ccccc1	26.4% (inactive)
CCc1nc(Nc2cccc(Cl)c2)c2cnn(-c3ccccc3)c2n1	-4.35% (inactive)
C=CCNC(=S)N/C=C(\C#N)c1nc2ccccc2s1	-15% (inactive)
CC(=O)Oc1ccc2ccccc2c1CS(=O)(=O)O	10.9% (inactive)
O=S(=O)(Nc1cc(C(F)(F)F)ccc1Cl)c1ccc(F)cc1	-34.4% (inactive)
NC(=O)CNC(=O)[C@@H]1C[C@@H](OCCC(=O)O)CN1C(=O)OCc1ccccc1	-24.5% (inactive)
O=C(O)CCC(=O)Nc1cc([N+](=O)[O-])ccc1OCc1ccccc1	-5.35% (inactive)
CC1=NN(c2ccccc2)C(N)C1 (stereo not given)	23.3% (inactive)
CN(Cc1ccc(Cl)cc1)C(=O)Nc1ccccc1Cl	43.3% (inactive)
O=C(c1ccc(Cl)cc1Cl)N1CCCCC1	1.75% (inactive)
c1ccc(CN[C@]23C4C5CC6C7C5C2C7[C@@](NCc2ccccc2)(C64)N3Cc2ccccc2)cc1 (stereo not given in full)	-11.8% (inactive)
CN(C)c1ncnc2nc[nH]c12	-6.1% (inactive)
